# Measured values as given in PubChem BioAssay (NCI).
# The panel holds about 83,000 compounds, 20% with a hit somewhere; the sample as a whole holds those more often.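 48-hour exposure, single concentration, 96-well plates; percent growth endpoint where 0 means no net growth. Active: below 10.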 A number with no mark means an inactive call. The source made the active and inactive calls.
# Tested on: COLO 205 colon
# Assay: NCI-60 one-dose screen, 48 h (100 = growth as untreated, 0 = no growth, -100 = all killed)
# Details: 10 µM unless noted
row,Structure (SMILES),growth
1,COc1ccc(C2C(C#N)=C(/N=C/c3ccc(Cl)cc3)Oc3c2sc2c(C)cccc32)cc1 (stereo not drawn),-22.3% (active)
2,CN1CC[C@@H]2[C@@]3(C)CC[C@H](O)C(C)(C)[C@@H]3CC[C@@]2(C)[C@]2(C)CC[C@@]3(CO)CCC(C)(C)C[C@@H]3C12 (stereo partly drawn),-2.47% (active)
3,Clc1ccc2c(N/N=C/c3c[nH]c4ccccc34)ccnc2c1,-85.4% (active)
4,O=c1c2cc(-c3ccc(F)cc3F)ccc2n(Nc2ccccc2)c(=O)n1-c1cccc(C(F)(F)F)c1,74.1%
5,NC1[C@H]2CN(c3cnc(C(=O)Nc4cc(F)cc5cccnc45)cn3)C[C@@H]12 (stereo partly drawn),18.5%
6,CCOC(=O)c1cccc(NC2=C(Cl)C(=O)c3nc(C)ccc3C2=O)c1,120%
7,O=C(CSc1nnc(-c2cccs2)n1-c1ccccc1)Nc1ccccc1,104%
8,CCc1cc2c(cc1Cl)nc1c(=O)[nH]c(=O)nc-1n2CCOCC(C)C,21.3%
9,Cc1csc(/N=C(N)/N=C(\N)c2cccc(C#N)c2)n1,76.1%
10,Clc1ccc(CSc2nnc(-c3ccc(Cl)cc3)n2-c2ccccc2)cc1,122%
11,C#Cc1nc(C(=O)NCCCCCCC(=O)NO)cs1,-61.7% (active)
12,CCCNNC(=O)c1ccc(-c2ccc(NC(=O)CCCCCCC(=O)N[C@H](C(=O)N3C[C@H](O)C[C@H]3C(=O)N[C@@H](C)c3ccc(-c4scnc4C)cc3)C(C)(C)C)cc2)cc1,-31.1% (active)
13,CN1CCN(c2ccc(Nc3nc(NCCNC(=O)c4ccccc4)c4sccc4n3)cc2)CC1,56.5%
